A selection: hits, their analogues and other compounds. The true share with any hit is near 7.3%.
VACV Venus inh: qHTS for Stage-Specific Inhibitors of Vaccinia Orthopoxvirus: Venus Reporter Primary qHTS. Potency, µM (titrated, usually from 36.5 µM), inactives show at the highest dose activity change, negative = inhibition, usual class: inhibitors. Vaccinia virus Venus reporter expression, fluorescence. 330,000 tested, 0.46% active; calls by dose curve; tested in A549 cells; note: potency is the fitted concentration of half-maximal effect; nearly all actives have a fitted effect of over 30% in size
HCMV antiviral: qHTS Assay for inhibitors of the human cytomegalovirus (HCMV). HFF cells, HCMV-luciferase reporter, 72 h; stronger effect = lower value. activity change, negative = inhibition, % at 57.5 µM. 410,000 tested, 4.5% active; in the data active = activity change below about -60%; inconclusive = no clear call, values can overlap the other calls; inactive = above about -39%
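Inhibition of viral replication was scored as loss of reporter luminescence in HFFs infected with HCMV-luciferase (MOI 1 PFU/cell) for 72 h; compounds tested at 2 doses, normalized to buffer and Salinomycin controls.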
VACV mCherry inh: qHTS for Stage-Specific Inhibitors of Vaccinia Orthopoxvirus: mCherry Reporter Primary qHTS; Vaccinia virus mCherry reporter infection, fluorescence; Potency, µM (doses to about 36.5 µM), for inactives: at the top dose activity change, negative = inhibition, usual class: inhibitors; 310,000 tested, 0.63% active; AID 720579, 2013; calls by dose curve; tested in A549 cells; note: potency is the fitted concentration of half-maximal effect; nearly all actives have a fitted effect of over 35% in size
HCV inhibitor: qHTS Assay for Inhibitors of Hepatitis C Virus (HCV); Huh7.5.1 HCVcc-Cre infection, luciferase reporter, 44 h; Potency, µM (series often up to 41.8 µM), inactives show at the highest dose activity change, negative = inhibition, most hits filed as inhibitors; 340,000 tested, 3.4% active; active = well fitted inhibition curve with a large enough effect; inconclusive = small, poorly fitted or top-dose-only effect, or another doubt; inactive = no such curve, though single readings can be large or run the other way; note: potency is the fitted concentration of half-maximal effect
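Infectious HCV cell culture screen: compound-treated cells (1,000/well, pre-plated 4 h) are infected with HCVcc-Cre at roughly 0.5 moi and grown 44 h. Infection is quantified by luciferase signal after 15 min substrate incubation at room temperature.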
FMDV antiviral: High Throughput Screening for Foot and Mouth Disease Virus Antivirals; FMDV antiviral cell-based qHTS; Potency, µM (titrated, usually from 57.9 µM), for inactives: top-dose activity change, negative = inhibition, most hits filed as inhibitors; 410,000 tested, 1.2% active; calls by dose curve; tested in HEK293T cells; note: read-out not given here; potency is the fitted concentration of half-maximal effect; nearly all actives have a fitted effect of over 45% in size
Active calls of the source: *; [ ] = another dose, or the depositor's remark. % is set by controls: 0 for no effect and ±100 for the full control effect.

`O=C(Nc1cccc(-c2nc3ccccc3o2)c1)c1cc([N+](=O)[O-])ccc1N1CCOCC1` gave VACV Venus inh -18%, HCMV antiviral 0, VACV mCherry inh -20% and FMDV antiviral -13%.
Screening COC(=O)CN(c1cc(Cl)ccc1OC)S(=O)(=O)c1ccc(C)cc1 returned VACV Venus inh -27%, HCMV antiviral inconclusive, VACV mCherry inh -3%, HCV inhibitor inconclusive and FMDV antiviral 60%.
`COc1ccc(C2=Nn3c(nnc3-c3ccccc3F)SC2)cc1OC1CCCC1` gave HCMV antiviral -75* and FMDV antiviral -39%.
`Cc1cc(/C=C2\C=Cc3ccccc32)cc(C)c1N` gave VACV Venus inh -21% and VACV mCherry inh 17%.
`Cc1ccccc1/C=c1\s/c(=C\C(=O)C(C)(C)C)[nH]c1=O` gave VACV Venus inh inconclusive, HCMV antiviral 52, HCV inhibitor 11µM* and FMDV antiviral inconclusive.
Cc1csc2nc(-c3ccc(NS(=O)(=O)c4cc(F)ccc4F)cc3)cn12 was read as VACV Venus inh -7%, HCMV antiviral -22, VACV mCherry inh -10% and FMDV antiviral 8%.
For Cc1nn2c(=O)cc(COC(=O)c3ccc(NC(=O)COc4ccc(C)c(C)c4)cc3)nc2s1 the results were VACV Venus inh -23%, HCMV antiviral -28, VACV mCherry inh -14% and FMDV antiviral 11µM*.
CCc1cc(=O)oc2c3c(cc(OCC(=O)NC4CC4)c12)OC(C)(C)CC3 was read as VACV Venus inh -15%, HCMV antiviral -10, VACV mCherry inh -9%, HCV inhibitor 0.79µM* and FMDV antiviral -20%.
`COCCNC(=O)C1(C)CCN(C(=O)c2cc(-c3cccs3)oc2C)C1` (configuration not stated) gave HCMV antiviral -21.
`Cc1ccc(C2=NN(S(=O)(=O)c3ccccc3)C(c3ccco3)C2)cc1` (configuration not stated) gave HCMV antiviral inconclusive, HCV inhibitor 13µM* and FMDV antiviral -27%.
COc1ccc(C(C(=O)NC2CCCC2)N(C(=O)c2snc(C(N)=O)c2N)c2ccccc2OC)cc1OC (configuration not stated) was read as VACV Venus inh -10%, HCMV antiviral -25, VACV mCherry inh -9%, HCV inhibitor -9% and FMDV antiviral 2%.
`COc1ccc(-c2oc3ncnc(NCCCN(C)C)c3c2-c2ccc(OC)cc2)cc1` gave HCMV antiviral -84*, HCV inhibitor inconclusive and FMDV antiviral inconclusive.
`OCCCn1c(CCNc2nc(-c3ccc(Cl)cc3)cs2)nc2cc(C(F)(F)F)ccc21` gave VACV Venus inh -21%, HCMV antiviral -63*, VACV mCherry inh inconclusive, HCV inhibitor inconclusive and FMDV antiviral -15%.
For COC(=O)c1c(C)oc2ccc(N(C(=O)c3ccncc3)S(=O)(=O)c3ccc(OC)cc3)cc12 the results were VACV Venus inh -27%[7.34 µM], HCMV antiviral -95*, VACV mCherry inh -29%[7.34 µM] and FMDV antiviral -22%.
Cc1ccc(C)c(S(=O)(=O)N2CCCC2CNC(=O)C(=O)NCc2ccco2)c1 (configuration not stated) was read as VACV Venus inh -15%, HCMV antiviral -28, VACV mCherry inh inactive, HCV inhibitor 0% and FMDV antiviral -23%.
For O=C(NCc1ccccc1CN1CCCC1)c1cccc(S(=O)(=O)N2CCCC2)c1 the results were HCMV antiviral -12, HCV inhibitor inconclusive and FMDV antiviral -4%.
`C/C(=C\C(=O)c1cccnc1)Nc1ccc(C(=O)O)cc1` gave HCMV antiviral 27, HCV inhibitor 3% and FMDV antiviral -7%.
For CCOC(=O)[C@]12Cc3cc(Cl)ccc3[C@H]1N(C1CCCCC1)C(=O)c1cc(OC)ccc12 the results were VACV Venus inh 3.5µM*, HCMV antiviral -104*, VACV mCherry inh inconclusive and FMDV antiviral 2.2µM*.
Clc1ccccc1/C=N/NC1=Nc2cccc3cccc1c23 was read as VACV Venus inh 58%, HCMV antiviral 29, VACV mCherry inh -29%, HCV inhibitor -12% and FMDV antiviral 36%.
Screening COC(=O)[C@H](CC(C)C)N(Cc1ccccc1)S(=O)(=O)N(Cc1ccc(OC)cc1)[C@@H](CC(C)C)C(=O)OC returned VACV Venus inh 5%, HCMV antiviral -66*, VACV mCherry inh -29%, HCV inhibitor -8%[8.37 µM] and FMDV antiviral inconclusive.

Screens: PubChem BioAssay, National Center for Advancing Translational Sciences (NCATS)
